Bioassay records from PubChem.
Sampled rows, rich in hits. Any-hit rate of the full collection: about 2.2%.
LGR2 antag: Drosophila LGR2 receptor signaling inhibition; HEK293 LGR2, CRE-luciferase, bursicon-stimulated, 4 h; inhibition, % at 9.99 µM; 380,000 compounds, 0.35% hits; AID 720647;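 active means drop in luminescence signal, shown as inhibition above about 50% in the replicate tests, limit read from the data, passing the limit was not always enough; inconclusive means probably only some replicates passing the limit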;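 further: agonist challenge used bursicon conditioned medium at about half maximal strength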
EWS-Fli inh: EWS/Fli transcriptional activity inhibition | A673 NR0B1-luciferase reporter, viability-normalised | inhibition, % at 12.6 µM | 350,000 compounds, 0.67% hits | AID 651661;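 active means mean inhibition of at least 50% after viability correction, with every replicate also passing that limit; inconclusive means mean reaches 50% but only one of two replicates passes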;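 further: firefly luciferase signal divided by Alamar Blue viability fluorescence both relative to DMSO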
PAX8 inh HTS: PAX8 transcriptional activity inhibition. RMG-I TPO-luciferase reporter, SteadyGlo, 24 h. inhibition, % at 12.6 µM. 360,000 compounds, 1.2% hits. AID 652154;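 active means mean replicate inhibition at least 60% with every replicate also reaching 60%; inconclusive means only one of the two criteria is met; inactive means mean below 60% and not all replicates reaching 60%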;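 further: luciferase light reporting Pax8 driven TPO promoter activity; plate controls were median of neutral control wells for no effect and mitoxantrone controls for full effect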
EBV LMP1 NFkB: inhibitors of Epstein-Barr LMP1-induced NF-kappaB reporter; LMP1-induced NF-kappaB luciferase reporter cells, luminescence; inhibition, % at 12.5 µM; 350,000 compounds, 0.69% hits; AID 504558; in the data active means inhibition above about 41%; inconclusive means no clear call, values can overlap the other calls;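 further: 0% = neutral control wells and 100% = reference inhibitor control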
MITF TRPM1 inh: MITF TRPM1 promoter inhibition in SK-MEL-5 cells. SK-MEL-5 TRPM1 promoter luciferase, 24 h. inhibition, % at 12.5 µM. 330,000 compounds, 0.83% hits;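 active means mean inhibition across replicates of 60% or more, whatever share of single replicates reaches that level; inconclusive means some that reach 60%, reason not given; inactive means mean inhibition across replicates below 60%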
PGC1a acetyl inh: lowers PGC1a acetylation signal in U2OS cells | AlphaScreen anti-acetyl-lysine; with virally co-expressed GCN5 acetyltransferase | inhibition, % at 15.6 µM | 350,000 compounds, 0.17% hits;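 active means every replicate shows inhibition of at least 40%; inconclusive means mean inhibition at least 40% but some replicate below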;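 further: 0% = neutral control wells and 100% = positive control wells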
* marks the source's active call; other numbers are inactive results; ? = inconclusive; · = not tested or not shown.

SMILES	LGR2 antag	EWS-Fli inh	PAX8 inh HTS	EBV LMP1 NFkB	MITF TRPM1 inh	PGC1a acetyl inh
CCCC(=O)NC(c1ccc(Cl)cc1Cl)c1ccc2cccnc2c1O (configuration not stated)	34.8	37.9	80.2*	62.8*	65.6*	·
COc1ccccc1-c1cn(CC[C@@H]2CC[C@@H](NC(=O)C3CC3)[C@@H](CO)O2)nn1	11.9	-5.9	16.6	·	·	-3.5
COCC(=O)Nc1ccc2c(c1)OC[C@H](C)N(CC1CC1)C[C@@H](C)[C@H](OC)CN(C)C2=O	14.8	-5.8	-9.3	·	·	3.2
C[C@@H]1CCCCO[C@@H](CN(C)C(=O)Cc2ccccc2)[C@H](C)CN([C@@H](C)CO)C(=O)c2cc(NC(=O)CCCN(C)C)ccc2O1	-10.9	-8.0	-14.9	·	·	2.7
O=C1C(=C(c2ccccc2)N2CCOCC2)Cc2ccccc21	107.2*	60.3*	113.0*	63.5*	·	·
CC(C)C[C@]1(c2ccccc2)ON(c2ccccc2C(F)(F)F)C1=O	-5.1	1.7	8.6	-1.5	1.1	·
C=CCNC(=O)[C@H]1[C@@H]2C(=O)O[C@@H](c3ccccc3)[C@@H](c3ccccc3)N2[C@@H](c2ccccc2OCCO)[C@]12C(=O)N(C(=O)OCCOC)c1ccc(C#CC3(O)CCCCCC3)cc12	·	12.3	52.7	·	·	·
CCN(CC)c1ccc(/C=N/NC(=O)c2cccc(S(=O)(=O)N3CCOCC3)c2)c(O)c1	27.0	26.3	?	55.5*	82.3*	18.5
Cc1ccc(-n2nnnc2Sc2nc([N+](=O)[O-])nn2C)c(C)c1	·	·	·	-1.4	73.1*	4.6
O=C(Nc1ncccc1O)c1ccc(S(=O)(=O)NCc2ccco2)cc1	-1.7	-8.4	6.6	42.6*	·	·
C[C@@H]1CN([C@@H](C)CO)C(=O)c2cc(NC(=O)Nc3cccc4ccccc34)ccc2O[C@@H](C)CCCCO[C@H]1CN(C)CC1CCCCC1	8.6	90.7*	-21.2	·	·	4.6
CC(C)c1ccc(/C=N/Nc2ccc(C(=O)O)cc2)cc1	·	74.7*	81.7*	3.5	68.5*	·
CCCNC(=O)C[C@H]1CC[C@H]2[C@H](COc3ccc(NC(=O)c4cccs4)cc3C(=O)N2C)O1	0.1	-2.7	6.9	·	·	-1.1
C[C@@H]1CN([C@@H](C)CO)C(=O)c2cc(N(C)C)ccc2O[C@H]1CN(C)Cc1ccc(Oc2ccccc2)cc1	-9.6	8.2	11.2	·	·	-5.0
O=C(C=Cc1ccccn1)c1ccccc1O	-1.4	1.8	-12.6	5.7	87.7*	7.5
C[C@@H]1CN([C@@H](C)CO)C(=O)c2cc(NC(=O)c3ccccc3)ccc2O[C@@H](C)CCCCO[C@@H]1CN(C)C(=O)Cc1ccccc1	8.6	8.5	·	·	·	-1.4
CO[C@H]1CN(C)C(=O)c2cc(NS(C)(=O)=O)ccc2OC[C@H](C)N(Cc2ccccn2)C[C@@H]1C	0.4	-5.4	·	·	·	-5.4
CN(c1cccc(NS(=O)(=O)c2cccs2)c1)S(C)(=O)=O	·	·	13.2	-5.6	2.4	50.7*
CC1Cc2nc(SCC(=O)N3CCN(c4ccccc4)CC3)n(C)c(=O)c2S1 (configuration not stated)	-6.1	16.0	26.2	77.2*	-0.7	-5.6
CCS(=O)(=O)Nc1ccc2c(c1)C(=O)N(C)C[C@H](OC)[C@H](C)CN(CCC(F)(F)F)[C@@H](C)CO2	15.2	-3.2	-0.6	·	·	5.7
C[C@@H]1CN([C@H](C)CO)C(=O)c2c(c3ccccc3n2C)-c2ccccc2CO[C@H]1CN(C)C(=O)Nc1cccc(C(F)(F)F)c1	28.8	8.3	78.9*	·	·	·
COC(=O)C1=C(C)N(Cc2ccccc2)C(=NCc2cccc(C(F)(F)F)c2)N[C@H]1c1cccc(F)c1	-8.3	38.8	59.5	8.4	93.6*	·
CCOC(=O)[C@H]1[C@H]2COc3ccc(C)cc3[C@@H]2N2C(=O)CN(Cc3ccc(OC)cc3)C(=O)[C@@]12C	6.6	8.6	-8.6	44.8*	-3.2	·
Cc1coc2c1C(=O)C(=O)c1c-2ccc2c1CCCC2(C)C	-7.6	-22.8	·	-4.4	93.3*	-12.3
C[C@@H]1CN([C@@H](C)CO)C(=O)c2cc(NC(=O)Nc3cccc4ccccc34)ccc2O[C@@H]1CN(C)CC1CCCCC1	-20.7	76.9*	·	·	·	-9.6
SMILES	LGR2 antag	EWS-Fli inh	PAX8 inh HTS	EBV LMP1 NFkB	MITF TRPM1 inh	PGC1a acetyl inh
C[C@@H]1CN([C@H](C)CO)C(=O)Cc2cc(NC(=O)Cc3ccccc3)ccc2O[C@H]1CN(C)C(=O)Nc1ccc(C(F)(F)F)cc1	6.3	-9.8	·	·	·	0.4
Cc1ccc(S(=O)(=O)Nc2ccc3c(c2)C(=O)N([C@@H](C)CO)C[C@H](C)[C@H](CN(C)CC2CCCCC2)OCCCC[C@@H](C)O3)cc1	4.1	2.5	9.6	·	·	4.2
CCNC(=O)[C@@H]1[C@@H](CO)[C@@H]2Cn3c(ccc(-c4ccc(F)cc4)c3=O)[C@@H]2N1C	-11.4	-5.4	·	·	·	2.8
CCCCP(=O)(CCCC)CCP(=O)(c1ccccc1)c1ccccc1	-10.3	-9.1	-10.8	-0.6	11.1	·
O=C(N[C@H]1CC[C@@H](CCNS(=O)(=O)c2ccc(F)cc2)O[C@@H]1CO)c1cccnc1	9.0	-4.9	0.0	·	·	7.5
COc1cc(-c2noc(C)c2C(=O)NCCO)cc(OC)c1OC	-10.0	-2.5	-9.0	2.3	2.2	·
O=[N+]([O-])c1ccc(N=Nc2c(O)[nH]c3ccc(F)cc23)cc1	-76.8	-92.3	-102.5	-13.8	-52.4	-3.5
N#C[C@H]1[C@H](c2ccc(C#Cc3ccccc3F)cc2)[C@H](CO)N1C(=O)C1CCCC1	104.2*	0.8	·	·	·	·
COC(=O)c1ccc(COc2ccccc2/C=C/C(=O)c2ccc(OCC(=O)O)cc2)cc1	18.7	24.9	17.9	68.6*	-2.5	-4.5
CCc1ccc(Nc2n[n+](-c3ccccc3)c(-c3c(Cl)cccc3Cl)s2)cc1	44.1	40.3	101.4*	43.7*	55.9	·
C[C@@H]1CN([C@@H](C)CO)C(=O)c2cc(-c3ccncc3)cnc2O[C@H]1CN(C)C(=O)C1CCCCC1	10.0	-4.5	·	·	·	-16.1
Cc1ccc2c(c1)sc(-c1ccc(N(C)C)cc1)[n+]2C	-40.5	26.3	55.1	21.9	62.0*	·
COc1ccc(CN(C)C[C@@H]2OCCCC[C@@H](C)Oc3ccc(NC(=O)Nc4cccc5ccccc45)cc3C(=O)N([C@H](C)CO)C[C@H]2C)cc1	·	66.9*	41.9	·	·	-5.4
O=S(=O)(NCc1ccc(Cl)c(Cl)c1)c1cc(Cl)ccc1N1CC[C@@H](O)C1	-8.9	-4.8	17.7	·	·	·
CC(=NNC(=S)N(Cc1ccccn1)Cc1ccccn1)c1cnccn1	-10.1	6.5	20.9	81.3*	79.8*	·
O=C1Nc2ccccc2N=C(c2ccccc2)C1N(Cc1ccc(F)cc1)C(=O)c1cccnc1 (configuration not stated)	12.3	-5.1	-26.6	·	·	40.5*
CCOC(=O)/C=C(\C)Sc1cc(O)c2ccccc2c1O	-6.2	35.9	35.2	-0.8	82.9*	13.6
CN(CCc1cn[nH]c1)Cc1nc(C(c2ccccc2)c2ccccc2)no1	-17.3	7.6	143.7*	0.3	6.1	·
CC1=Nc2cc(C(=O)NCC3CCCO3)ccc2Sc2ccc(Br)cc21 (configuration not stated)	-11.0	54.9*	24.4	6.1	20.7	-1.7
Cc1cc(C)c(NC(=O)c2ccc(S(=O)(=O)N(C)C)cc2)c(C)n1	6.5	2.8	·	-0.8	5.5	50.4*
C[C@H]1CCCCO[C@H](CN(C)CC2CCCCC2)[C@@H](C)CN([C@@H](C)CO)C(=O)c2cc(NC(=O)Nc3cccc4ccccc34)ccc2O1	8.9	89.2*	9.5	·	·	4.1
CCSc1nnc(NC(=O)C2Cc3ccccc3CN2S(=O)(=O)CC)s1 (configuration not stated)	·	-10.5	-25.6	-10.3	-36.3	·
C[C@@H]1CN([C@@H](C)CO)C(=O)Cc2cc(NS(=O)(=O)c3ccc(Cl)cc3)ccc2O[C@@H]1CN(C)Cc1ccc(-c2ccccc2)cc1	-20.1	0.8	-12.4	·	·	-8.4
C[C@H]1CN([C@@H](C)CO)C(=O)c2cccc(NS(C)(=O)=O)c2O[C@H]1CN(C)C	14.8	2.6	-20.6	·	·	0.5
C[C@@H]1CN([C@@H](C)CO)C(=O)c2cccc(NC(=O)CCCCCC(=O)Nc3ccccc3N)c2O[C@@H]1CN(C)C(=O)Nc1ccc(C(F)(F)F)cc1	7.1	3.8	-15.6	·	·	-1.8
